CF NFkB block – cystic fibrosis NF-kB activation inhibition. inhibition, % at 5 µM. AID 588850. KKLEB NF-kB-GFP reporter, PAF-induced, GFP fluorescence overnight. 0.86% of 360,000 active;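 active means at least 50% inhibition at 5 µM, scaled per plate between neutral and stimulator controls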;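 further: PAF is a Pseudomonas aeruginosa culture filtrate used as stimulus; plate controls were PAF-stimulated DMSO wells for no effect and unstimulated DMSO wells for full effect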
Shn3 inh set2 – reduces Shn3 3'UTR luciferase signal in osteoblasts | Clone20 osteoblast Shn3 3'UTR firefly luciferase, 24 h | inhibition, % at 12.5 µM | 0.52% of 360,000 active;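 active means mean inhibition of at least 75% with every replicate also reaching 75%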;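 further: 0% = median of neutral control wells and 100% = pilot-screen positive control compound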
HIF-2a inh – HIF-2a inhibition; 786-0 RCC cells HIF-2a reporter, luciferase luminescence, overnight; inhibition, % at 18.8 µM; 0.72% of 360,000 active;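 active means inhibition of the luminescence signal of 40% or more relative to plate controls, in a single-dose primary screen at 18.75 µM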
MITF TRPM1 inh – MITF TRPM1 promoter inhibition in SK-MEL-5 cells. SK-MEL-5 TRPM1 promoter luciferase, 24 h. inhibition, % at 12.5 µM. 0.83% of 330,000 active. AID 488899;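 active means mean inhibition across replicates of 60% or more, whatever share of single replicates reaches that level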
KKLEB tox – reduces viability of KKLEB cystic fibrosis airway cells. AID 602141. activity change (cytotoxicity), % at 5 µM. KKLEB CF airway cells viability, ATPlite luminescence, overnight; stronger effect = lower value; cells stimulated with P. aeruginosa culture filtrate. 0.36% of 360,000 active;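 active means corrected activity change at or below -50% at 5 µM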
Peg3 prom inh – inhibitors of Peg3 promoter; HeLa PEG-Prom luciferase reporter, luminescence, overnight; inhibition, % at 20 µM; 1.7% of 360,000 active; AID 588405;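 active means inhibition of at least 50% at 20 µM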
Starred values were filed as active, the others as inactive; ? = inconclusive; / = no result shown. Sampled rows, rich in hits. Any-hit rate of the full collection: about 2.8%.

SMILES | CF NFkB block | Shn3 inh set2 | HIF-2a inh | MITF TRPM1 inh | KKLEB tox | Peg3 prom inh
O=C(Nc1ccc(S(=O)(=O)N2CCOCC2)cc1)C1CCN(S(=O)(=O)c2ccccc2)CC1 | 12 | 47 | 7 | 11 | 16 | 21
COc1cc(C(=O)Oc2cc(N)n(S(=O)(=O)c3ccc(F)cc3)n2)cc(OC)c1OC | 17 | 2 | 7 | 4 | -15 | 12
CC(C)NC(=O)C(c1ccc(F)cc1)N(C(=O)CCC(=O)Nc1ccccn1)c1cccc(F)c1 (stereo not given) | 4 | 12 | 14 | 2 | 12 | 0
C[C@@H]1CN([C@@H](C)CO)S(=O)(=O)c2ccc(Br)cc2O[C@H]1CN(C)C(=O)Nc1ccc(C(F)(F)F)cc1 | -13 | 10 | -13 | / | -25 | 53*
O=C1NC(=O)C(Cc2ccccc2)(c2cccnc2)N1 (stereo not given) | -13 | 7 | 20 | -3 | -4 | 1
Cc1c(Cl)c([N+](=O)[O-])nn1CC(=O)N1CCN(Cc2ccccc2)CC1 | -8 | -4 | 20 | 8 | 0 | 2
COc1ccc(-c2nnn(Cc3ccccc3)n2)cc1OC | -11 | -2 | -71 | -25 | -6 | -28
CCOC(=O)c1sc(NC(=O)CSc2nc3c(c(=O)n2-c2ccc(C)cc2)SCC3)c(C(=O)OCC)c1C | 30 | 6 | 1 | / | -60* | -1
Cc1ccc(NC(=O)COC(=O)c2ccc(-n3cccn3)cc2)cc1C | 10 | -17 | -3 | -8 | 0 | 10
O=C(COC(=O)CCN1C(=O)/C(=C\C=C\c2ccccc2)SC1=S)Nc1ccc(Br)cc1 | -12 | 9 | 58* | 64* | 2 | -6
COC(=O)c1cc(S(=O)(=O)NCCc2ccc(C)cc2)c[nH]1 | 1 | -2 | 19 | 6 | 7 | 1
COC1=C(N)C(=O)c2nc(C)ccc2C1=O | 57* | -43 | 1 | 113* | 3 | 34
O=C(N/N=C/c1cc(Cl)ccc1O)c1ccncc1 | 12 | ? | 8 | 62* | 8 | 45
N=c1n(Cc2ccccc2)c2ccccc2n1CC(O)COc1ccc(Cl)cc1Cl (stereo not given) | 16 | 92* | 7 | 98* | -28 | 104*
Nc1c(C(=O)NCC2CCCO2)c2nc3ccccc3nc2n1/N=C/c1ccncc1 (stereo not given) | -35 | -1 | 4 | 4 | -5 | 60*
Cc1ccc2nc(Cl)c3nnnn3c2c1 | 71* | 97* | -5 | 40 | -20 | 111*
N/C(=N\N=Cc1ccc2c(c1)OCO2)NN=Cc1ccc2c(c1)OCO2 | 8 | -8 | -6 | 66* | -4 | 32
O=C(CCCCCNC(=O)c1ccccc1Br)N=Nc1c(O)[nH]c2ccccc12 | 8 | 2 | -11 | 6 | -2 | -4
CN(C)CCCNC(=O)/C(=C\c1ccc(-c2cccc([N+](=O)[O-])c2)o1)NC(=O)c1ccccc1 | -20 | 9 | -1 | -22 | -2 | 44
COC(=O)Nc1ccc(S(=O)(=O)N2CCCC(C(=O)NC3CCS(=O)(=O)C3)C2)cc1 (stereo not given) | -4 | 8 | -4 | 0 | 4 | 0
Cc1ccc(-n2ncc(C(=O)Nc3cc(Cl)cc(Cl)c3)c2C2CCNCC2)cc1C | 37 | 5 | -15 | 85* | -42 | 60*
COc1ccccc1NS(=O)(=O)c1ccc(C(=O)NCC(c2cccs2)N2CCOCC2)cc1 (stereo not given) | -14 | 6 | -5 | 6 | 11 | 14
O=C(CN1C(=O)/C(=C/c2ccccc2F)Sc2ccccc21)NCC1CCCO1 (stereo not given) | 19 | -5 | -17 | -8 | -1 | 20
CCc1nnc(NC(=O)CCc2ccc(C)o2)s1 | 11 | -6 | -8 | -18 | -2 | -18
Cc1ccc(NC2=C(N3CCCCC3)C(=O)c3ccccc3C2=O)cc1 | -2 | -12 | -154 | 32 | -2 | 3
SMILES | CF NFkB block | Shn3 inh set2 | HIF-2a inh | MITF TRPM1 inh | KKLEB tox | Peg3 prom inh
Cc1ccccc1C(=O)N1CCC(C(=O)Nc2ccc(S(=O)(=O)N3C(C)CCCC3C)cc2)CC1 (stereo not given) | 2 | 19 | 6 | 7 | -11 | 78*
Cc1ccc(C(=O)c2ccc(O)cc2)cc1C | 5 | -40 | -126 | -35 | 3 | -128
N#C/C(=C/c1ccc(O)c(O)c1)C(=O)NCc1ccc(Cl)cc1 | -16 | 8 | 5 | 4 | 7 | 24
Cc1cccc(C)c1N/C=C/c1onc(C)c1[N+](=O)[O-] | 8 | -12 | 0 | -15 | -2 | 18
CCN(CC)CCN1C(=O)c2cccc3cc(N)cc(c23)C1=O | -72 | -28 | 25 | 8 | -8 | 51*
Cc1ccc(C(=O)Nc2nc(-c3ccccn3)cs2)s1 | -33 | 48 | -233 | 19 | 7 | -109
O=C(NCc1ccco1)c1ccc(COc2ccccc2[N+](=O)[O-])o1 | -42 | 11 | -4 | 12 | 12 | -1
COc1ccc(C2=Nn3c(C)nnc3SC2)cc1 | -34 | 0 | -8 | 8 | 4 | -20
COc1ccc(Oc2c(Cl)cnn(-c3ccc(C)cc3)c2=O)cc1 | -4 | 16 | -5 | 3 | 0 | 7
O=C(COc1ccc(Br)cc1)N(Cc1ccco1)C1CCS(=O)(=O)C1 (stereo not given) | 10 | 1 | 8 | 12 | 0 | 9
CCCCCCN1C[C@H](n2cc(-c3ccc(F)cc3)nn2)[C@@H](O)C[C@@H]1c1ccc(Cl)cc1 | 27 | 95* | 4 | / | -7 | 98*
CCOc1ccc2nc3cc(N=Nc4ccc(N)nc4N)ccc3c(N)c2c1 | -100 | -1 | 11 | 73* | -2 | 74*
COc1ccc(CC(N)c2csc(NC(=O)Nc3ccc(F)cc3)n2)cc1 (stereo not given) | -10 | 5 | 10 | / | 5 | 55*
CC(C)(C)c1ccc(OCCCCCCN2CCNCC2)cc1 | 7 | 26 | 10 | 25 | -19 | 64*
Cc1nn(C)c(C(=O)NCc2ccc(Cl)cc2)c1Cl | -3 | 86* | 19 | 10 | -7 | -24
O=[N+]([O-])c1ccc2[nH]cc(S(=O)(=O)N3CCN(c4cccc(Cl)c4)CC3)c2c1 | 13 | 42 | 7 | 0 | 1 | 60*
CC(C)NC1=C(Cl)C(=O)c2ccccc2C1=O | 50* | -4 | -53 | 80* | -22 | -36
COc1cc(C)cc(C(=O)C=Cc2ccccc2)c1O | -8 | 15 | -34 | -28 | -29 | -23
Cc1ccccc1NC(=O)CN1CCN(C(=O)c2ccco2)CC1 | -14 | 3 | -3 | 0 | -2 | 53*
COc1ccc(-c2nc(CN3CCN(c4cc(C)nc(C)c4)CC3)c(C)o2)c2ccccc12 | 14 | 13 | 1 | -16 | -22 | 82*
O=C(O)CCCN1C(=O)/C(=C\C(Cl)=C\c2ccccc2)SC1=S | -27 | 6 | 94* | 66* | -13 | 108*

Source: PubChem
